Results filed as inconclusive are left out. Where a call stands in place of a potency, no number is given. Calls of active or inactive are those of the source. Calls come from the whole dose curve; as a rule, active = well fitted cell-killing curve with a large enough effect; inconclusive = small, poorly fitted or top-dose-only effect, or effect the other way; inactive = flat fitted curve, though single readings scatter.
Potency is the fitted concentration of half-maximal effect.

The test system of the first test is OV90. Description: Primary qHTS to identify gynecologic anti-cancer compounds using libraries of approved drugs and bioactive compounds (AID 1345084). Note: nearly all actives have a fitted effect of over 55% in size. As to conditions: Gynecologic cancer cell panel viability, ATPlite luminescence, 48 h; series mostly up to 57.5 µM. A digest of the protocol:
(§1)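 48 h compound exposure at 37 C, 5% CO2; five-point qHTS. ATPlite luminescence readout of cell ATP.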
A general note: In qHTS, concentration-response curves come from the screen itself.
For the molecule `C=C1C(=O)O[C@@H]2CC(C)=C([C@@H](C)CCCO)[C@@H](OC(=O)C(C)C)[C@H]12`, the Potency result is “inactive”.
The same measure, in the same setting: the entry for `Oc1ccc(Nc2nc(-c3ccc(Cl)cc3)cs2)cc1` is “inactive”.
Same read-out and setting: the entry for `Nc1ncnc2c1ncn2[C@@H]1O[C@H](CO)C[C@H]1O` is “inactive”.
`OCC(Cc1ccccc1)Nc1nc(Oc2ccc3c(c2)CCC3)nc2c1ncn2Cc1ccc(-c2ccccc2)cc1` (stereo not given): the Potency entry is “inactive”.
Same read-out and setting: the entry for `Cc1cc2nc(NCCCO)n(CC(=O)c3cc(C(C)(C)C)c(O)c(C(C)(C)C)c3)c2cc1C` is “inactive”.
Still for that read-out and setting: the entry for `CC1(C)CC23[C@@H]4CC(=O)[C@@H]2COC(=O)[C@@H]3CC[C@H]41` is “inactive”; for `Cc1ccccc1C(=O)Nc1ccc(C(=O)N2CCC[C@@H](O)c3cc(Cl)ccc32)c(C)c1` it is “inactive”.
The same measure, in the same setting: the entry for `CCCCn1c(-c2ccccc2)nc(-c2ccccc2)c1CN(Cc1ccc2c(c1)OCO2)Cc1ccc2c(c1)OCO2` is “inactive”; for `CC1CCN(C(c2ccc(F)cc2)c2ccc(C(C)C(=O)O)cc2-c2ccc(C(F)(F)F)cc2)CC1` (stereo not given) it is “inactive”.
Regarding `O=C(NC(NC(=S)Nc1ccc(F)c([N+](=O)[O-])c1)C(Cl)(Cl)Cl)C(c1ccccc1)c1ccccc1` (stereo not given), the Potency result was “inactive”.
For `OCC(CO)(CO)NCC(O)Cn1c2ccc(Cl)cc2c2cc(Cl)ccc21` (stereo not given), the Potency result was “inactive”.
The same measure, in the same setting: then `CC(=O)C1=C(O)C2c3c[nH]c4cccc(c34)CC2C(C)(C)N(C)C1=O` (stereo not given), with “inactive”.
The same measure, in the same setting: the entry for `CC(C)N(CCCNC(=O)Nc1ccc(C(C)(C)C)cc1)C[C@H]1O[C@@H](n2cc(Br)c3c(N)ncnc32)[C@H](O)[C@@H]1O` is “inactive”; for `CC(=O)N[C@@H](CC(=O)O)C(=O)N[C@@H](CCC(=O)O)C(=O)N[C@H](C(=O)N[C@@H](CC(=O)O)C(=O)Nc1ccc2c(C)cc(=O)oc2c1)C(C)C` it is “inactive”; for `CC1CCCC(SCC(O)C(=O)O)CC(=O)c2c(O)cc(O)cc2CC(=O)O1` (stereo not given) it is “inactive”.
On the same count and under the same terms, then `CN1CCN(C(=O)c2ccc(Nc3nccc(-c4cccs4)n3)cc2Cl)CC1`, with “inactive”; and `Cn1cc(-c2cnc3ccc4ccc(CS(=O)(=O)NCc5ccccn5)cc4c(=O)c3c2)cn1`, with “inactive”.
Regarding `C=C1[C@@H](C2=CC(=O)OC2)CC[C@@]2(O)[C@@H]1CC1[C@H]2CC[C@@H]2C[C@@H](O[C@H]3O[C@@H](C)[C@@H](O[C@@H]4O[C@H](CO[C@@H]5O[C@H](CO)[C@@H](O)[C@H](O)[C@H]5O)[C@@H](O)[C@H](O)[C@H]4O)[C@H](OC)[C@H]3O)CC[C@]12C` (stereo not given in full), the activity change, negative = cytotoxicity is -0.0855% [at 11.6 µM] (inactive).
Regarding `C=C(C)[C@@H]1CC[C@]2(C(=O)O)CC[C@]3(C)C(CCC4[C@@]5(C)C[C@@H](O)[C@H](O)C(C)(C)C5CC[C@]43C)C12` (stereo not given in full), the Potency result is “inactive”.
On to `CCN(CCCOc1ccc2c(Nc3cc(CC(=O)Nc4cccc(F)c4)[nH]n3)ncnc2c1)CCOP(=O)(O)O`, for which the Potency entry is “inactive”.
Same read-out and setting: the entry for `CC(C)CCC[C@@H](C)[C@H]1CC[C@H]2[C@@H]3CC=C4C[C@@H](OC(=O)NCCN(C)C)CC[C@]4(C)[C@H]3CC[C@]12C` is “inactive”; for `O=C(NNc1ccccc1)c1ccncc1` it is “inactive”; for `C=C1[C@@H](C)[C@H]2[C@H](Cc3c[nH]c4ccccc34)NC(=O)[C@]23C(=O)/C=C/C(=O)[C@H](O)/C(C)=C\[C@@H](C)C/C=C/[C@H]3[C@@H]1O` it is “inactive”.
Same read-out and setting: then `CC(C)(C)c1ccc(CNC(=S)NCc2ccc(NS(C)(=O)=O)c(F)c2)cc1`, with “inactive”; and `CNCc1ccc(C)c(NC(=O)c2ccc(Nc3nc(-c4ccccc4)c4ccccc4n3)cc2)c1`, with “inactive”; and `CC1CCC(n2c3cnccc3c3cnc(Nc4ccc5c(n4)CCN(C(=O)CO)C5)nc32)CC1` (stereo not given), with “inactive”.
The same measure, in the same setting: then `COc1cc2ncnc(Nc3ccc(Oc4ccccc4)cc3)c2cc1OC`, with “inactive”.

For another test, the system named is PA-1. Described as above. As to conditions: Gynecologic cancer cell panel viability, ATPlite luminescence, 48 h; series mostly up to 57.5 µM. A digest of the protocol: as §1
(Cellular ATP, detected with luciferase, serves as a proxy for viable cell number.)
For `Cc1cc2nc(NCCCO)n(CC(=O)c3cc(C(C)(C)C)c(O)c(C(C)(C)C)c3)c2cc1C`, the Potency entry was “inactive”.
Still for that read-out and setting: then `CC1(C)CC23[C@@H]4CC(=O)[C@@H]2COC(=O)[C@@H]3CC[C@H]41`, with “inactive”.
The same measure, in the same setting: the entry for `Cc1ccccc1C(=O)Nc1ccc(C(=O)N2CCC[C@@H](O)c3cc(Cl)ccc32)c(C)c1` is “inactive”.
The same measure, in the same setting: the entry for `CCCCn1c(-c2ccccc2)nc(-c2ccccc2)c1CN(Cc1ccc2c(c1)OCO2)Cc1ccc2c(c1)OCO2` is “inactive”; for `CC1CCN(C(c2ccc(F)cc2)c2ccc(C(C)C(=O)O)cc2-c2ccc(C(F)(F)F)cc2)CC1` (stereo not given) it is “inactive”; for `O=C(NC(NC(=S)Nc1ccc(F)c([N+](=O)[O-])c1)C(Cl)(Cl)Cl)C(c1ccccc1)c1ccccc1` (stereo not given) it is “inactive”.
As for `OCC(CO)(CO)NCC(O)Cn1c2ccc(Cl)cc2c2cc(Cl)ccc21` (stereo not given), the Potency entry was “inactive”.
Regarding `C=C(C)C(=O)O[C@H]1[C@H]2C(=C)C(=O)O[C@@H]2C[C@@H](C)/C=C\C(=O)[C@](C)(O)[C@@H]1OC(C)=O`, the Potency was 10 µM (active).
Still for that read-out and setting: then `O=[N+]([O-])c1ccc(-[n+]2nc(-c3ccccc3)nn2-c2ccc(I)cc2)cc1`, with “inactive”; and `COc1ccccc1NC(=O)Nc1ccc2ccccc2c1`, with “inactive”.
On the same count and under the same terms, then `CN1CCN(C(=O)c2ccc(Nc3nccc(-c4cccs4)n3)cc2Cl)CC1`, with “inactive”; and `Cn1cc(-c2cnc3ccc4ccc(CS(=O)(=O)NCc5ccccn5)cc4c(=O)c3c2)cn1`, with “inactive”; and `C=C(C)[C@@H]1CC[C@]2(C(=O)O)CC[C@]3(C)C(CCC4[C@@]5(C)C[C@@H](O)[C@H](O)C(C)(C)C5CC[C@]43C)C12` (stereo not given in full), with “inactive”.
As for `CCS(=O)(=O)N(Cc1cccnc1)c1cccc(-c2ccc(C#N)cc2)c1`, the Potency entry was “inactive”.
Turning to `CC(C)CCC[C@@H](C)[C@H]1CC[C@H]2[C@@H]3CC=C4C[C@@H](OC(=O)NCCN(C)C)CC[C@]4(C)[C@H]3CC[C@]12C`, the Potency entry was “inactive”.
For `C=C1[C@@H](C)[C@H]2[C@H](Cc3c[nH]c4ccccc34)NC(=O)[C@]23C(=O)/C=C/C(=O)[C@H](O)/C(C)=C\[C@@H](C)C/C=C/[C@H]3[C@@H]1O`, the Potency result is “inactive”.
On the same count and under the same terms, then `CC(C)(C)c1ccc(CNC(=S)NCc2ccc(NS(C)(=O)=O)c(F)c2)cc1`, with “inactive”; and `C=CC(=O)Nc1cc(Nc2nccc(-c3cn(C)c4ccccc34)n2)c(OC)cc1N(C)CCN(C)C`, with 25.1 µM (active).

The values above are taken from PubChem BioAssay (NCATS).
